Measured values as given in PubChem BioAssay (EPA / NIEHS).
Where “and” joins values, the source holds several entries; their conditions need not be identical. Identical values can stand only once. Results filed as inconclusive are left out. Some compounds were tested as several samples or in several runs, with calls that do not always agree. Calls of active or inactive are those of the source. How the source made its calls, unless noted: active means hit-call score of the fitted dose curve at least 0.9, where 1 is the maximum; inactive means score below 0.9.

Legend:
[1] = read-out: Monocyte Chemoattractant Protein-1 (MCP1), CCL2 (gene 6347); assay: BSK_SAg_MCP1: BioMAP Diversity Plus: SAg Assay for Monocyte Chemoattractant Protein-1 (MCP1) Biomarker Activity (AID 2283090); conditions: primary human HUVEC with PBMC; actives raise or lower the signal
Outline: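 MCP-1 levels in the endothelial–PBMC SAg co-culture were quantified by ELISA at 24 h post-dosing; both increases and decreases versus DMSO scored. Cytotoxicity monitored by SRB total protein in parallel cultures.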

[2] = read-out: E-selectin (Homo sapiens) (UniProt P16581); assay: BSK_SAg_Eselectin: BioMAP Diversity Plus: SAg Assay for Eselectin Biomarker Activity (AID 2283091); conditions: primary human HUVEC with PBMC; actives raise or lower the signal
Outline: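 E-selectin ELISA readout at 24 h post-dosing in human umbilical vein endothelial cell/PBMC co-culture; gain or loss of signal fitted relative to DMSO baseline.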

[3] = read-out: Monokine induced gamma interferon (MIG), CXCL9 (gene 4283); assay: BSK_SAg_MIG: BioMAP Diversity Plus: SAg Assay for Monokine induced gamma interferon (MIG) Biomarker Activity (AID 2283092); conditions: primary human HUVEC with PBMC; actives raise or lower the signal
Outline: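 Values reflect bidirectional fitting of ELISA-measured MIG against DMSO vehicle, taken 24 h after dosing of a co-culture of human umbilical vein endothelial cells and peripheral blood mononuclear cells.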

[4] = BSK_SAg_PBMCCytotoxicity: PBMC Cytotoxicity Assessment in the BioMAP Diversity Plus: SAg Assay (AID 2283093); conditions: primary human HUVEC with PBMC;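 further: PBMC viability measured as Alamar Blue reduction fluorescence at 546/580 nm; fitted both ways against DMSO so a hit may be loss or gain of signal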;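 on AC50: PBMC superantigen activated with SEB plus TSST-1 one hour after compound addition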
Outline: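 Compound added to 75,000 PBMC/well for 1 h; SEB and TSST-1 then added at 20 ng/mL final each; 90 h incubation; Alamar Blue 6 h; read 546/580 nm ex/em. Activity fitted bidirectionally relative to DMSO baseline.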

[5] = read-out: Interleukin-8 (IL8), CXCL8 (gene 3576); assay: BSK_SAg_IL8: BioMAP Diversity Plus: SAg Assay for Interleukin-8 (IL8) Biomarker Activity (AID 2283094); conditions: primary human HUVEC with PBMC; actives raise or lower the signal
Outline: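 Human umbilical vein endothelial cells co-cultured with PBMC, stimulated with superantigen; IL-8 measured by ELISA 24 h after chemical dosing. Bidirectional fitting versus DMSO; SRB staining in parallel cultures tracks cytotoxicity.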

[6] = BSK_SAg_Proliferation: Cell Proliferation Assessment in the BioMAP Diversity Plus: SAg Assay (AID 2283095); conditions: primary human HUVEC with PBMC
Outline: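 Human umbilical vein endothelial cells co-cultured with PBMC; sulforhodamine B total-protein staining (0.1% SRB after 10% TCA fixation, absorbance 560 nm) at 96 h in sub-confluent culture. Fitted bidirectionally against DMSO.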

[7] = BSK_SAg_SRB: Viability Assessment in the BioMAP Diversity Plus: SAg Assay (AID 2283096); conditions: primary human HUVEC with PBMC;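 further: cells read one day after compound addition; hits may be either gain or loss of signal compared with DMSO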
Outline: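 Total protein by sulforhodamine B staining, 24 h after dosing, in HUVEC–PBMC co-culture; DMSO-referenced bidirectional fitting.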

[8] = molecular target: human CYP2A6, CYP2A6 (gene 1548) (UniProt P11509); assay: NVS_ADME_hCYP2A6: NovaScreen (NVS) CYP450-related Enzyme Activity (ADME) Assay for human CYP2A6 (AID 2283099; active means hit-call score of the fitted dose curve at least 0.9, where 1 is the maximum)
Outline: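 Insect-cell-expressed human CYP2A6 enzyme activity measured by fluorescence intensity 0.5 hour post-dosing. Compounds screened at 10 uM in duplicate, then hits tested singly in concentration series (max 20 uM); acetonitrile baseline.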

Measured: AC50

Sequence of E-selectin (Homo sapiens) (P16581 whole entry, looked up): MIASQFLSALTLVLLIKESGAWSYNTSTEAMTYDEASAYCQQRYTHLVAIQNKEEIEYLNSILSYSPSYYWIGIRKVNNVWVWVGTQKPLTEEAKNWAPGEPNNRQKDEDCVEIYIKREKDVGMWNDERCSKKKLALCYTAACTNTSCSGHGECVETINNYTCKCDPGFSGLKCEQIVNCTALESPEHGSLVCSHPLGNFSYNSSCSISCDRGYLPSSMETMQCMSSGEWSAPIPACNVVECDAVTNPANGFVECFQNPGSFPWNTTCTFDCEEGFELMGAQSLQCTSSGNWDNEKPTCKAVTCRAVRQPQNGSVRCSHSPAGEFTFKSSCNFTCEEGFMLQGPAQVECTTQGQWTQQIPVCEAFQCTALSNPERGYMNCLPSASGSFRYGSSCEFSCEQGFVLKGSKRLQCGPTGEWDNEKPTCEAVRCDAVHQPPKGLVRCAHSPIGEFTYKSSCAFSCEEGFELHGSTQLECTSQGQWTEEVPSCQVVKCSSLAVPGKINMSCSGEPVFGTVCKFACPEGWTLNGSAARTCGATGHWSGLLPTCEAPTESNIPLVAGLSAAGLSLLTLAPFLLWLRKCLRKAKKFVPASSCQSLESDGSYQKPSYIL
Sequence of human CYP2A6, CYP2A6 (gene 1548) (P11509 whole entry, looked up): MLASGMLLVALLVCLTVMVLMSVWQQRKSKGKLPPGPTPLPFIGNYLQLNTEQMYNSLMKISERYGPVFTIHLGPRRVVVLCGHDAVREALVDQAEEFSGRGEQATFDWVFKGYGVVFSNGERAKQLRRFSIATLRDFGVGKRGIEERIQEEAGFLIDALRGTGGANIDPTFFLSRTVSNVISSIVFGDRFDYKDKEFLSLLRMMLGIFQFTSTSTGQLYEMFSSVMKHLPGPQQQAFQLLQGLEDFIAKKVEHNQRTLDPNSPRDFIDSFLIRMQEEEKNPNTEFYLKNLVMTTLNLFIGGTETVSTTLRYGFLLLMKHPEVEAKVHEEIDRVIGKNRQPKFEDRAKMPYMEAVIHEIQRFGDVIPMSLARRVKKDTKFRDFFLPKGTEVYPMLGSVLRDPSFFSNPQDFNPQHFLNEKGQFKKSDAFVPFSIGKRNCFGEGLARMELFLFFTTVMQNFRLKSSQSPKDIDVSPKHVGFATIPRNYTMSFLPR

CCC(C)(CC)c1cc(NC(=O)c2c(OC)cccc2OC)on1
not listed: [8]
inactive: all other assays above

O=S(=O)(O)C(F)(F)C(F)(F)C(F)(F)C(F)(F)F
not listed: [8]
inactive: all other assays above

C=CC(N)=O
not listed: [8]
inactive: all other assays above

Clc1ccc(C(Cl)(Cl)Cl)cc1
not listed: [8]
inactive: all other assays above

NS(=O)(=O)C(F)(F)C(F)(F)C(F)(F)C(F)(F)C(F)(F)C(F)(F)C(F)(F)C(F)(F)F
active: [1] 31.2 µM and 54.2 µM and 54.5 µM | [2] 20 µM and 45.5 µM and 49 µM | [3] 34.6 µM and 51.3 µM and 56.3 µM | [4] 33.6 µM and 48 µM and 55.1 µM | [5] 31.8 µM and 43.3 µM and 44.3 µM | [6] 32.2 µM and 43.5 µM and 51.1 µM | [7] 27.6 µM and 47.4 µM and 44.9 µM

CN(C)c1nc(=O)n(C2CCCCC2)c(=O)n1C
not listed: [8]
inactive: all other assays above

CC1=C2C[C@H]3[C@@H](CC=C4C[C@@H](O)CC[C@@]43C)[C@@H]2CC[C@]12O[C@@H]1C[C@H](C)CN[C@H]1[C@H]2C
not listed: [8]
inactive: all other assays above

CCC(=O)O[C@H]1CC[C@H]2[C@@H]3CCC4=CC(=O)CC[C@]4(C)[C@H]3CC[C@]12C
active: [1] 30.1 µM | [2] 34.2 µM | [3] 35.7 µM | [4] 37.9 µM | [5] 29.8 µM | [6] 33.3 µM | [7] 29.4 µM

O=C(NC(=O)c1c(F)cccc1F)Nc1cc(Cl)c(OC(F)(F)C(F)F)c(Cl)c1
not listed: [8]
inactive: all other assays above

C1CC2OC2CC1C1CO1 (stereo not given)
not listed: [8]
inactive: all other assays above

CCCCCCOC(=O)c1ccccc1C(=O)OCCCCCC
inactive: [1] | [3] | [7]
active: [2] 32.6 µM | [4] 35 µM | [5] 29 µM | [6] 28.6 µM

Cc1ccccc1CO[C@@H]1C[C@@]2(C(C)C)CC[C@]1(C)O2
not listed: [8]
inactive: all other assays above

N#Cc1ccc(N(CC(N)=O)CC(F)(F)F)cc1C(F)(F)F
not listed: [7] | [8]
inactive: all other assays above

O=C(NC(=O)c1cc(F)c(F)cc1Cl)Nc1cc(F)ccc1N1CCC(C(=O)O)CC1
not listed: [8]
inactive: all other assays above

ClC(Cl)=C(c1ccc(Cl)cc1)c1ccc(Cl)cc1
active: [1] 39.2 µM | [2] 32.2 µM | [3] 36 µM | [4] 15.4 µM | [5] 34.6 µM | [6] 18.4 µM | [7] 32 µM

COc1ccc(O)c(C(C)(C)C)c1
active: [4] 20 µM
inactive: [1] | [2] | [3] | [4] | [5] | [6] | [7] | [8]

c1ccc(-c2ccccc2)cc1
not listed: [8]
inactive: all other assays above

COS(=O)(=O)OC
not listed: [8]
inactive: all other assays above

O=C(N[C@H]1CN2CCC1CC2)c1cc2ccoc2cn1
not listed: [8]
inactive: all other assays above

C[C@]12CCC(=O)C=C1CC[C@@H]1[C@@H]2CC[C@@]2(C)[C@H]1CC[C@]2(C)O
not listed: [8]
inactive: all other assays above

Oc1c(Cl)c(Cl)c(Cl)c(Cl)c1Cl
inactive: [2] | [3] | [4] | [5] | [8]
active: [1] 10.2 µM and 33.6 µM | [2] 27.3 µM | [3] 34.8 µM | [4] 8 µM | [6] 15.8 µM and 26.9 µM | [7] 14.6 µM and 21.8 µM

CCCCCCCCCc1ccc(O)cc1
active: [1] 29.8 µM | [2] 20 µM | [3] 33.7 µM | [4] 16.2 µM | [5] 20.2 µM | [6] 14.3 µM | [7] 23.8 µM

ClC1=C(Cl)[C@]2(Cl)[C@@H]3[C@H]4C[C@H]([C@@H]5O[C@H]45)[C@@H]3[C@@]1(Cl)C2(Cl)Cl
inactive: [1] | [3] | [5]
active: [2] 5.87 µM | [4] 5.53 µM | [6] 7.7 µM | [7] 8.56 µM

CCC(C)(c1ccc(O)cc1)c1ccc(O)cc1
inactive: [3] | [7]
active: [1] 20 µM | [2] 16.8 µM | [4] 29.8 µM | [5] 16 µM | [6] 28.5 µM

O=C(O)C(F)(F)C(F)(F)C(F)(F)C(F)(F)C(F)(F)C(F)(F)C(F)(F)C(F)(F)F
active: [1] 47.6 µM | [5] 44.1 µM and 55.1 µM | [6] 55.2 µM | [7] 51 µM and 55 µM
inactive: [1] | [2] | [3] | [4] | [5] | [6] | [7]

CCSC(=O)N(CC)C1CCCCC1
not listed: [8]
inactive: all other assays above

CC(c1ccc(O)cc1)(c1ccc(O)cc1)c1ccc(O)cc1
active: [1] 25.9 µM | [2] 13.9 µM | [3] 33.8 µM | [5] 20 µM | [6] 21.6 µM | [7] 15.7 µM
inactive: [4]

CCC(C)c1cc([N+](=O)[O-])cc([N+](=O)[O-])c1O (stereo not given)
active: [1] 23.5 µM | [2] 14.2 µM | [3] 31.7 µM | [4] 5.36 µM | [5] 8.89 µM | [6] 19.6 µM | [7] 18 µM

O=C(O)C(F)(F)C(F)(F)C(F)(F)C(F)(F)C(F)(F)C(F)(F)C(F)(F)C(F)(F)C(F)(F)F
active: [1] 30.6 µM and 50.1 µM and 49.7 µM | [2] 34.3 µM and 54.9 µM and 52.9 µM | [3] 33.7 µM and 54.9 µM and 53.5 µM | [4] 29.8 µM and 47.3 µM and 51 µM | [5] 36.3 µM and 49.4 µM and 41.4 µM | [6] 34.1 µM and 46.2 µM and 47.6 µM | [7] 32 µM and 53.5 µM and 54.4 µM

CCOC(=O)C(O)(c1ccc(Cl)cc1)c1ccc(Cl)cc1
active: [1] 35.2 µM | [2] 31.7 µM | [3] 39.3 µM | [4] 33.7 µM | [5] 32.9 µM | [6] 30.9 µM | [7] 32.3 µM

O=C(O)C(F)(F)C(F)(F)C(F)(F)C(F)(F)C(F)(F)F
not listed: [8]
inactive: all other assays above

CC(C)(c1ccccc1)c1ccc(O)cc1
active: [1] 36.1 µM | [2] 33.5 µM | [3] 38.7 µM | [4] 31.5 µM | [5] 30.9 µM | [6] 34.2 µM | [7] 30.4 µM

O=NN(c1ccccc1)c1ccccc1
not listed: [8]
inactive: all other assays above
